Data as given in PMC5540273 (PLoS ONE, 2017).

tested on: T1, ERK5; conditions: concentration: 1 μM, replicates: in singlicate; n = 1
T1 construct: gene MAPK7
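Note: KINOMEscan kinase panel screen.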

Row | Structure (SMILES) | %Inh
1 | Cn1cc(-c2[nH]c3cc(NC(=O)[C@H](N)C4CCCCC4)cc4c3c2C=NNC4=O)cn1 | 27%
2 | O=C(Nc1ccccc1F)NC1CCN(c2ccnc(Nc3ccc(F)cc3)n2)CC1 [GSK1379800] | 0%
3 | Cc1ccc(F)c(C(=O)Nc2cccc(-c3nn4ccccc4c3-c3ccnc(Nc4cccc(F)c4)n3)c2)c1F [GSK361061] | 0%
4 | O=C(O)C(F)(F)F.O=C(O)C(F)(F)F.O=c1[nH]ccc2nc(N[C@@H]3CCCNC3)nc(Nc3ccc(S(=O)(=O)N4CCOCC4)cc3)c12 [GSK2177277] | 58%
5 | CN1CCN(CCCNc2nccc(-c3c(-c4ccc(F)cc4)nn4cc(C(F)(F)F)ccc34)n2)CC1 [GW621581] | 0%
6 | CSc1cccc2c(-c3ccncn3)c(-c3ccc(F)cc3)nn12 [GW514786] | 0%
7 | O=C(Nc1cccc(-c2nn3ccccc3c2-c2ccnc(Nc3cccc(C(F)(F)F)c3)n2)c1)c1c(F)cccc1F [GSK292658] | 0%
8 | COc1ccc(Nc2nccc(N3CCC(NC(=O)Nc4cccc(OC)c4)C3)n2)cc1 (stereo not shown) [GSK1379742] | 0%
9 | Cc1cccc(NC(=O)Nc2ccc(Oc3ncnc4ccn(C)c34)cc2)c1 | 0%
10 | O=C(NC1CCN(c2ccnc(Nc3ccc(F)cc3)n2)C1)c1cc2ccccc2s1 (stereo not shown) [GSK1379716] | 0%
11 | O=c1[nH]cc(-c2ccc(N3CCOCC3)cc2)c2sc(-c3cn[nH]c3)cc12 [GSK2276055] | 0%
12 | Nc1ncc(-c2cccnc2)c2scc(-c3ccc4c(c3)CCN4C(=O)Cc3ccccc3)c12 [GSK683281] | 0%
13 | O=C(Nc1cccc(Oc2ccc3nc(NC(=O)C4CC4)cn3n2)c1)c1ccccc1C(F)(F)F | 0%
14 | Cl.Cl.NCC(NCc1ccc(-c2ccnc3[nH]ccc23)s1)c1ccccc1 (stereo not shown) [GSK1321565] | 2%
15 | COc1ccc(CNC(=O)NC2CCN(c3ccnc(Nc4ccc(F)cc4)n3)CC2)cc1 [GSK1379788] | 0%
16 | CCn1c(-c2nonc2N)nc2c(C#CC(C)(C)O)nc(OC[C@H](N)c3ccccc3)cc21 [GSK943949] | 0%
17 | CN(c1ccc(NC(=O)Nc2cc(C(F)(F)F)ccc2F)cc1)c1ccnc(Nc2ccc(S(N)(=O)=O)cc2)n1 [GW809893] | 79%
18 | O=C(Nc1n[nH]c2nc(-c3ccc(O)cc3)ccc12)C1CC1 [SB-710363] | 63%
19 | O=C(Nc1cccc(-c2nn3ccccc3c2-c2ccnc(Nc3cccc(F)c3)n2)c1)c1c(F)ccc(F)c1Cl [GSK357952] | 0%

Row | Structure (SMILES) | %Inh
20 | Nc1ncnc2c1nc(-c1ccccc1)n2-c1ccccc1 [SKF-97293] | 6%
21 | Cc1cccc(Nc2nc(N[C@H]3CCNC3)ncc2C(N)=O)c1.Cl [GSK2197149] | 0%
22 | COc1cccc(C2=C(Nc3ccc(Cl)c(C(=O)O)c3)C(=O)NC2=O)c1 [SB-390769] | 0%
23 | COc1cc(Nc2nccc(-c3c(-c4cccc(NC(=O)c5c(F)cccc5F)c4)nn4ccccc34)n2)cc(OC)c1OC [GSK323521] | 0%
24 | CC(=O)Nc1nc2cnc(Nc3cc(NC(=O)c4cccc(C5(C#N)CC5)c4Cl)ccc3C)nc2s1 | 3%
25 | c1ccc(Oc2ccc(Nc3ccnc4cc(-c5ccc(CNCCN6CCOCC6)o5)ccc34)cc2)nc1 [GW567145] | 0%
26 | CNC(=O)c1ccccc1Nc1nc(Nc2ccc(N3CCOCC3)cc2)ncc1Cl.Cl [GSK1576028] | 84%
27 | Cl.Cl.NCC(NC(=O)c1cc(-c2ccccc2)c(-c2ccnc3[nH]ccc23)s1)c1ccccc1 (stereo not shown) [GSK1321561] | 0%
28 | Fc1ccc(-c2ncn(C3CCNCC3)c2-c2ccnc(Oc3ccc(-c4ccccc4)cc3)n2)cc1 [SB-245391] | 9%
29 | Cn1cc(-c2ccc3c(c2)CCN3C(=O)Cc2cccc(F)c2)c2c(N)ncnc21 [GSK2603358] | 2%
30 | COc1cc(Nc2nccc(N3CCC(NC(=O)c4cc5ccccc5s4)C3)n2)cc(OC)c1OC (stereo not shown) [GSK1379760] | 0%
31 | CC(=O)N1CCN(c2ccc(Nc3nccc(-c4sc(C(C)C)nc4-c4cccc(NS(=O)(=O)c5cccc(Cl)c5)c4)n3)cn2)CC1 [GSK1660437] | 0%
32 | COc1cc(Nc2ncc3c(C)nc(-c4cc5ccccc5[nH]4)n3n2)cc(OC)c1OC [GW869516] | 7%
33 | CN1CCN(Cc2cccc(-c3ccc4c(Nc5ccc(Oc6ccccc6)cc5)ccnc4c3)c2)CC1 [GW578342] | 0%
34 | Nc1ncc(-c2ccc3nccc(-c4ccncc4)c3c2)cc1S(=O)(=O)N1CCOCC1 [GSK1627798] | 0%
35 | CN(C)S(=O)(=O)c1cc(-c2ccc3nccc(-c4cccc(S(N)(=O)=O)c4)c3c2)cnc1N [GSK1669921] | 0%
36 | CCn1c(-c2nonc2N)nc2c(C#CC(C)(C)O)ncc(OCCCCN)c21.O=C(O)C(F)(F)F.O=C(O)C(F)(F)F [GSK507274] | 0%
37 | Cc1ccc(C)c(NC(=O)NC2CCN(c3ccnc(Nc4ccc(F)cc4)n3)C2)c1 (stereo not shown) [GSK1379720] | 0%
